From PubChem BioAssay (NCATS)
Inconclusive results are not listed. Calls of active or inactive are those of the source. Unless noted, calls follow the shape of the dose curve; as a rule, active = well fitted curve in the direction sought with a large enough effect; inconclusive = small, poorly fitted or top-dose-only effect, or another doubt; inactive = no such curve, though single readings can be large; an effect the other way counts as inactive or inconclusive.

Assays:
[1] = Quantitative High-Throughput drug screen in 47 multiple myeloma cell lines against the NCATS MIPE library collection: KMS11_JCRBsus cell viability assay (AID 1919873); also: nearly all actives have a fitted effect of over 50% in size; also: potency is read from the fitted curve at half-maximal effect
In short: (§1)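 Readout: median RLU from CellTiter-Glo after 5 min at room temperature. Preceding step was 48 h drug treatment of 500 cells/well at 37 °C, 5% CO2, with DMSO-only and media-only control wells.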

[2] = Quantitative High-Throughput drug screen in 47 multiple myeloma cell lines against the NCATS MIPE library collection: KMS28BM_JCRB cell viability assay (AID 1919874); also: nearly all actives have a fitted effect of over 35% in size; also: potency is read from the fitted curve at half-maximal effect
In short: as §1

[3] = qHTS drug screen for cell cycle checkpoint inhibitors in PARPi-resistant BRCA-mutant ovarian cancer cell lines. (AID 1963452; calls by dose curve); details: PEO1/OlaR viability, CellTiter-Glo luminescence, 96 h, stronger effect = lower value
In short: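 PEO1, PEO4 and PEO1/OlaR ovarian cancer cells, 600 per well, exposed 96 h at 37C to a dilution series. Viability read by CellTiter-Glo luminescence, normalized to DMSO and empty wells; activity summarized as Z-AUC.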

[4] = qHTS for identification of novel therapeutic agents for treatment of microphthalmiaassociated transcription factor (MiT) renal cell carcinoma (RCC) (AID 1963991; calls by dose curve; also: potency is read from the fitted curve at half-maximal effect); details: CellTiter-Glo, 48 h; for z-score: stronger effect = lower value
In short: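 Three TFE3-fusion RCC lines (UOK109, UOK124, UOK145), 500 cells/well in complete medium, were treated with MIPE 4.0 compounds for 48 hours at 37 C. Viability was by CellTiter-Glo luminescence, normalized to DMSO (100%) and empty wells (0%); curves fitted over 11 concentrations.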

[5] = qHTS profiling for inhibitors of Plasmodium falciparum proliferation (AID 504749); also: nearly all actives have a fitted effect of over 60% in size; also: potency is read from the fitted curve at half-maximal effect;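 as to activity, negative = inhibition: 0% = DMSO vehicle and full inhibition = artemisinin control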; details: P. falciparum in erythrocytes, SYBR Green DNA, 72 h, at 28.7 µM (top of the series)
In short: (§2)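 Fluorescence of SYBR Green-bound parasite DNA, read at 485/535 nm, served as the growth measure. Infected erythrocytes were cultured with compound 72 h; artemisinin (0.29 uM) and DMSO wells defined the normalization range.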

3D7 = assay: as above; details: P. falciparum in erythrocytes, SYBR Green DNA, 72 h; series mostly up to 28.7 µM
In short: as §2

7G8 = assay: as above; details: P. falciparum in erythrocytes, SYBR Green DNA, 72 h; series mostly up to 28.7 µM
In short: as §2

AA1029 = assay: as above; details: P. falciparum in erythrocytes, SYBR Green DNA, 72 h; series mostly up to 28.7 µM
In short: as §2

AS120 = assay: as above; details: P. falciparum in erythrocytes, SYBR Green DNA, 72 h; series mostly up to 28.7 µM
In short: as §2

ATS189 = assay: as above; details: P. falciparum in erythrocytes, SYBR Green DNA, 72 h; series mostly up to 28.7 µM
In short: as §2

ATS95 = assay: as above; details: P. falciparum in erythrocytes, SYBR Green DNA, 72 h; series mostly up to 28.7 µM
In short: as §2

C2A = assay: as above; details: P. falciparum in erythrocytes, SYBR Green DNA, 72 h; series mostly up to 28.7 µM
In short: as §2

CP185 = assay: as above; details: P. falciparum in erythrocytes, SYBR Green DNA, 72 h; series mostly up to 28.7 µM
In short: as §2

CP191 = assay: as above; details: P. falciparum in erythrocytes, SYBR Green DNA, 72 h; series mostly up to 28.7 µM
In short: as §2

CP192 = assay: as above; details: P. falciparum in erythrocytes, SYBR Green DNA, 72 h; series mostly up to 28.7 µM
In short: as §2

CP194 = assay: as above; details: P. falciparum in erythrocytes, SYBR Green DNA, 72 h; series mostly up to 28.7 µM
In short: as §2

CP201 = assay: as above; details: P. falciparum in erythrocytes, SYBR Green DNA, 72 h; series mostly up to 28.7 µM
In short: as §2

CP211 = assay: as above; details: P. falciparum in erythrocytes, SYBR Green DNA, 72 h; series mostly up to 28.7 µM
In short: as §2

CP215 = assay: as above; details: P. falciparum in erythrocytes, SYBR Green DNA, 72 h; series mostly up to 28.7 µM
In short: as §2

[6] = measured here: PEO1 parental Z-AUC
[7] = TFE3-RCC UOK109 viability, measured here: UOK109 Z-AUC
[8] = TFE3-RCC viability, measured here: UOK124 Z-AUC
[9] = TFE3-RCC viability, measured here: UOK145 Z-AUC

SMILES: C#CC1(O)CCC2C3CCC4=CC(=O)CCC4(C)C3CCC21C (centres undefined)
- Potency [1]: inactive
- Potency [2]: 18.7 µM (active)
- Z-AUC [3]: 0.597 (inactive)
- Z-AUC [3, 6]: 0.372
- Z-AUC ([3]; measured here: PEO4 Z-AUC): 0.608
- z-score [4, 7]: 0.285
- z-score [4, 8]: 0.199
- z-score [4, 9]: 0.147
- activity, negative = inhibition ([5]; parasite line A): 7.72% (inactive)
- activity, negative = inhibition ([5]; parasite line B): 0.354% (inactive)
- Potency (3D7): inactive
- Potency (7G8): inactive
- Potency (AA1029): inactive
- Potency (AS120): inactive
- Potency (ATS189): inactive
- Potency (ATS95): inactive
- Potency (C2A): inactive
- Potency (CP185): inactive
- Potency (CP191): inactive
- Potency (CP192): inactive
- Potency (CP194): inactive
- outcome (CP201): inactive
- Potency (CP211): inactive
- Potency (CP215): inactive

SMILES: O=S(=O)(F)Cc1ccccc1
- Potency [1]: inactive
- Potency [2]: inactive
- Z-AUC [3]: -0.434 (inactive)
- Z-AUC [3, 6]: -0.355
- Z-AUC ([3]; measured here: PEO4 Z-AUC): 0.278
- z-score [4, 7]: 0.128
- z-score [4, 8]: -1.89
- z-score [4, 9]: 0.531

SMILES: CC1(N2CCC(n3c([C@@H]4CCCNC4)nc4ccccc43)CC2)CCCCCCC1
- Potency [1]: 13.2 µM (active)
- Potency [2]: 23.5 µM (active)
- Z-AUC [3]: 1.01 (inactive)
- Z-AUC [3, 6]: 0.227
- Z-AUC ([3]; measured here: PEO4 Z-AUC): 0.462

SMILES: O=C(NCC1CCOCC1)c1cnc(Nc2ccc(Cl)cc2Cl)nc1C(F)(F)F
- Potency [1]: inactive
- Potency [2]: inactive
- Z-AUC [3]: 1.22 (inactive)
- Z-AUC [3, 6]: 0.764
- Z-AUC ([3]; measured here: PEO4 Z-AUC): 1.04

SMILES: CSCC[C@@H](NC(=O)[C@@H](Cc1ccccc1)NC(=O)CNC(=O)CNC(=O)[C@@H](N)Cc1ccc(O)cc1)C(=O)O
- Potency [1]: inactive
- Potency [2]: inactive
- Z-AUC [3]: 1.29 (inactive)
- Z-AUC [3, 6]: 1.17
- Z-AUC ([3]; measured here: PEO4 Z-AUC): 1.05
- z-score [4, 7]: 0.576
- z-score [4, 8]: 0.642
- z-score [4, 9]: 1.12

SMILES: O=c1cccc2n1CC1CNC[C@H]2C1
- Potency [1]: 6.62 µM (active)
- Potency [2]: 5.26 µM (active)
- Z-AUC [3]: 1.36 (inactive)
- Z-AUC [3, 6]: 1.98
- Z-AUC ([3]; measured here: PEO4 Z-AUC): 1.69

SMILES: CCCCCC[C@H]1C(=O)O[C@H](C)[C@H](NC(=O)c2cccc(NC=O)c2O)C(=O)O[C@@H](C)[C@@H]1OC(=O)CC(C)C
- Potency [1]: 0.0743 µM (active)
- Potency [2]: 0.209 µM (active)
- Z-AUC [3]: -1.4 (inactive)
- Z-AUC [3, 6]: -1.96
- Z-AUC ([3]; measured here: PEO4 Z-AUC): -1.72

SMILES: c1cc2c(cc1[C@H]1OC[C@H]3[C@H]1CO[C@H]3c1ccc3c(c1)OCO3)OCO2
- Potency [1]: inactive
- Potency [2]: inactive
- z-score [4, 7]: 0.442
- z-score [4, 8]: 0.255
- z-score [4, 9]: 0.142

SMILES: COCC1(CO)C(=O)C2CCN1CC2 (centres undefined)
- Potency [1]: 7.43 µM (active)
- Potency [2]: 23.5 µM (active)
- Z-AUC [3]: 0.503 (inactive)
- Z-AUC [3, 6]: 0.336
- Z-AUC ([3]; measured here: PEO4 Z-AUC): 0.128

SMILES: COc1ccc2c(c[n+](C)c3c4cc5c(cc4ccc23)OCO5)c1OC
- Potency [1]: 3.32 µM (active)
- Potency [2]: 2.96 µM (active)
- Z-AUC [3]: -0.492 (inactive)
- Z-AUC [3, 6]: 0.375
- Z-AUC ([3]; measured here: PEO4 Z-AUC): 0.195

SMILES: CN1CCN(c2ccc([N+](=O)[O-])c3no[n+]([O-])c23)CC1
- Potency [1]: 23.5 µM (active)
- Potency [2]: 18.7 µM (active)
- Z-AUC [3]: 1.21 (inactive)
- Z-AUC [3, 6]: 1.82
- Z-AUC ([3]; measured here: PEO4 Z-AUC): 1.04

SMILES: CC1=NN=C(c2ccc(N)cc2)c2cc3c(cc2C1)OCO3
- Potency [1]: inactive
- Potency [2]: inactive
- z-score [4, 7]: 0.644
- z-score [4, 8]: 0.871
- z-score [4, 9]: 0.714

SMILES: C[C@]12CC[C@@H]3[C@@H](CCC4=CC(=O)CC[C@@H]43)[C@@H]1CC[C@@H]2OC(=O)CCc1ccccc1
- Potency [1]: inactive
- Potency [2]: inactive
- Z-AUC [3]: -0.102 (inactive)
- Z-AUC [3, 6]: -0.728
- Z-AUC ([3]; measured here: PEO4 Z-AUC): -0.686
- z-score [4, 7]: 0.952
- z-score [4, 8]: 0.605
- z-score [4, 9]: -2.12

SMILES: O=c1[nH]c2ccc(Cl)cc2c(N[C@@H]2CN3CCC2CC3)c1-c1nc2ccccc2[nH]1
- Potency [1]: 0.235 µM (active)
- Potency [2]: 1.32 µM (active)
- Z-AUC [3]: -1.21 (inactive)
- Z-AUC [3, 6]: -1.35
- Z-AUC ([3]; measured here: PEO4 Z-AUC): -1.24
- Potency ([4]; TFE3-RCC UOK109 viability): 3.72 µM (active)
- z-score [4, 7]: -0.938
- z-score [4, 8]: -2.71
- z-score [4, 9]: -1.04

SMILES: NC1=NC(=O)N2CC12 (centres undefined)
- Potency [1]: inactive
- Potency [2]: inactive
- Z-AUC [3]: -1.19 (inactive)
- Z-AUC [3, 6]: -0.747
- Z-AUC ([3]; measured here: PEO4 Z-AUC): -0.506
- Potency (7G8): 10 µM (active)
- Potency (ATS189): inactive
- Potency (ATS95): inactive
- Potency (CP191): inactive
- Potency (CP192): inactive
- outcome (CP201): inactive
- Potency (CP215): inactive
